# Measured values taken from PubChem BioAssay (EPA / NIEHS).
# Records with an inconclusive call do not appear. Activity calls are given as the source filed them. The calls were made as follows, unless noted: active = hit-call score of the fitted dose curve at least 0.9, where 1 is the maximum; inactive = score below 0.9.
# Legend:
# [1] = target: Glucocorticoid receptor (Homo sapiens) (UniProt P04150); test: ATG_GR_TRANS: Attagene TRANS-FACTORIAL HepG2 Assay for human Glucocorticoid Receptor (GR) (AID 2282978; active = hit-call score of the fitted dose curve at least 0.9, where 1 is the maximum;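 also: activators score as hits since higher reporter transcript over DMSO is fitted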); settings: HepG2 Attagene TRANS GR reporter, mRNA transcription
# Chain of Glucocorticoid receptor (Homo sapiens) (P04150 whole entry, looked up, the tested form may be a part): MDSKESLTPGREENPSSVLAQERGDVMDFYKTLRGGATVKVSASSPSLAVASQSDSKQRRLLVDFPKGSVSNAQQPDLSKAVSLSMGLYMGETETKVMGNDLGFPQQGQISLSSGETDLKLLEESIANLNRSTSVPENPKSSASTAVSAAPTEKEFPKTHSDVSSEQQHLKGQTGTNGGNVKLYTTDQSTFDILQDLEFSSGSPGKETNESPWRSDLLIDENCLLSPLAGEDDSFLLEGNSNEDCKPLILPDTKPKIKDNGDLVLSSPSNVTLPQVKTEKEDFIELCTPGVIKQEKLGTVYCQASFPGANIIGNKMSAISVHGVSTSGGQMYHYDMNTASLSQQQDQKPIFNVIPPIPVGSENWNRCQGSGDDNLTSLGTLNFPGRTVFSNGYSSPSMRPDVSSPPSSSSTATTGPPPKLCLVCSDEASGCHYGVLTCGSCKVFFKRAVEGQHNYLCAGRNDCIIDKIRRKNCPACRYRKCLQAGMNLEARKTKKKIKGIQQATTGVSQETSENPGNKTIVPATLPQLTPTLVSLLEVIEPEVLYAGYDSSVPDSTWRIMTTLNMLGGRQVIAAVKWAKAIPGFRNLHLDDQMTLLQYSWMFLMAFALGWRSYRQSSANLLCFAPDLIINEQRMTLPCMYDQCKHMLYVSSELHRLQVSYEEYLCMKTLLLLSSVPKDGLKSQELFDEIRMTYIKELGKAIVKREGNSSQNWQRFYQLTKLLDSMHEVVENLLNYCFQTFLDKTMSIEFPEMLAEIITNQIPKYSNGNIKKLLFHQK
# Outline: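 Readout is reporter transcript from a chimeric GR-Gal4 acting on GAL4-UAS in transfected human HepG2 liver cells after 24 h exposure, quantified by RT-PCR and capillary electrophoresis. Activation fitted upward against DMSO.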
# [2] = target: Bile acid receptor (Homo sapiens) (UniProt Q96RI1); test: ATG_FXR_TRANS: Attagene TRANS-FACTORIAL HepG2 Assay for Farnesoid X Receptor (FXR) (AID 2282979; active = hit-call score of the fitted dose curve at least 0.9, where 1 is the maximum;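 also: hits raise reporter mRNA above DMSO so AC50 marks FXR activation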); settings: HepG2 Attagene TRANS FXR-GAL4 reporter transcription
# Chain of Bile acid receptor (Homo sapiens) (Q96RI1 whole entry, looked up, the tested form may be a part): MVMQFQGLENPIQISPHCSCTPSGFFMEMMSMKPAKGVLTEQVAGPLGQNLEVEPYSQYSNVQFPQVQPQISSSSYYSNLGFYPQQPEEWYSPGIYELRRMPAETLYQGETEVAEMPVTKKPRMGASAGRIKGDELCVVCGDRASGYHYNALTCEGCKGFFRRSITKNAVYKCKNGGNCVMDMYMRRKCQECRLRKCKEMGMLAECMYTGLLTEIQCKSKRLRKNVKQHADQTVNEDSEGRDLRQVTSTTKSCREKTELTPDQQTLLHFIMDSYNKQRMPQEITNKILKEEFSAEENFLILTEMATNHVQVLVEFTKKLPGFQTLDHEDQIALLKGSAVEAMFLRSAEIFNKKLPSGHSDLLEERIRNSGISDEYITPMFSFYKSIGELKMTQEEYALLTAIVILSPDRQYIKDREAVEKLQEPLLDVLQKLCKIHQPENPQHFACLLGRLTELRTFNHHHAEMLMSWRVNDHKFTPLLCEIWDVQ
# Outline: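 After 24 h chemical treatment of transfected HepG2 cells, GAL4-UAS reporter transcripts driven by an exogenous FXR-GAL4 fusion were measured by RT-PCR and capillary electrophoresis. Increases over DMSO were fitted.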
# [3] = target: Oxysterols receptor LXR-beta (Homo sapiens) (UniProt P55055); test: ATG_LXRb_TRANS: Attagene TRANS-FACTORIAL HepG2 Assay for human Liver X Receptor beta (LXRb) (AID 2282981; active = hit-call score of the fitted dose curve at least 0.9, where 1 is the maximum); settings: HepG2 Attagene TRANS GAL4-LXRb reporter, mRNA
# Chain of Oxysterols receptor LXR-beta (Homo sapiens) (P55055 whole entry, looked up, the tested form may be a part): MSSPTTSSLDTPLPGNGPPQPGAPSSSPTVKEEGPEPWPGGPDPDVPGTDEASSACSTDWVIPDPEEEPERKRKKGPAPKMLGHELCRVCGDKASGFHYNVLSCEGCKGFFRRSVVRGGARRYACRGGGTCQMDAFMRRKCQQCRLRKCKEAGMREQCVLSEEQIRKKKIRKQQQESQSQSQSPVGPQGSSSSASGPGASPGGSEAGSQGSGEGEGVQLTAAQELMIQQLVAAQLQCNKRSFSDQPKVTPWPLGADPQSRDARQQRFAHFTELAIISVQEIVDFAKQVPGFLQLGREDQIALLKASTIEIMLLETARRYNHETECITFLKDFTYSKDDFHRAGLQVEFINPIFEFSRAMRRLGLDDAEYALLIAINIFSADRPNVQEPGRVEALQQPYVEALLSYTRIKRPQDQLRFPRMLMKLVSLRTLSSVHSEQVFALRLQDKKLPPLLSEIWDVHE
# Outline: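 After 24 h of chemical treatment, transfected HepG2 cells yield total RNA; reporter cDNA is PCR-amplified, FAM-labelled, HpaI-cut and run on capillary electrophoresis. Signal reflects chimeric LXRb-Gal4 activity on GAL4-UAS reporters.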
# [4] = target: Hepatocyte nuclear factor 4-alpha (Homo sapiens) (UniProt P41235); test: ATG_HNF4a_TRANS: Attagene TRANS-FACTORIAL HepG2 Assay for human Hepatocyte Nuclear Factor 4 alpha (HNF4a) (AID 2282982; active = hit-call score of the fitted dose curve at least 0.9, where 1 is the maximum); settings: HepG2 HNF4a transactivation reporter, mRNA readout
# Chain of Hepatocyte nuclear factor 4-alpha (Homo sapiens) (P41235 whole entry, looked up): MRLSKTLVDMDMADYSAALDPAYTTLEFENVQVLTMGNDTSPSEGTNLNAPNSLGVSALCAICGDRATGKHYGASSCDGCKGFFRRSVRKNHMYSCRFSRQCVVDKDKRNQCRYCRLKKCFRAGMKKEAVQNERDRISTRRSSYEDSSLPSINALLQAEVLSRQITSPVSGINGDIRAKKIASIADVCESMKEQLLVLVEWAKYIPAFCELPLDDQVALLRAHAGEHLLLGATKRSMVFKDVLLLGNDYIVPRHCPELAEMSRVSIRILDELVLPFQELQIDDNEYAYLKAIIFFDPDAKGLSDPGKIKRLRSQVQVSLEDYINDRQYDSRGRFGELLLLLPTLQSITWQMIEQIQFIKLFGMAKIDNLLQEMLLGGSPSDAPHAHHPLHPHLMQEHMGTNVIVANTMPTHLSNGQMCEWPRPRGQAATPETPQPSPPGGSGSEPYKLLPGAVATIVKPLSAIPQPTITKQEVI
# Outline: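 Multiplexed reporter assay: transfected HepG2, 24 h exposure, total RNA → oligo(dT) RT → PCR → 6-FAM extension → HpaI digest → CE fluorescence. DMSO = negative control.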
# [5] = ATG_M_06_TRANS: Attagene TRANS-FACTORIAL HepG2 Assay for M06 Transcription Factor (Internal Marker) (AID 2282983; active = hit-call score of the fitted dose curve at least 0.9, where 1 is the maximum); settings: HepG2 Attagene TRANS M06 internal marker reporter
# Outline: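 Multi-reporter-transfected HepG2, 24 h treatment; reporter transcripts quantified via RT-PCR, primer-extension labelling and CE. DMSO-normalized gain-of-signal fit.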
# [6] = ATG_M_32_TRANS: Attagene TRANS-FACTORIAL HepG2 Assay for M32 Transcription Factor (Internal Marker) (AID 2282984; active = hit-call score of the fitted dose curve at least 0.9, where 1 is the maximum;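 also: transcript level of a background control reporter unit measured by RT-PCR and capillary electrophoresis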); settings: HepG2 Attagene TRANS M32 internal marker reporter
# Outline: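 Cell-based TRANS-format assay in HepG2: exogenous chimeric GAL4 reporter units transiently expressed, compounds applied 24 h. Reporter mRNA detected by RT-PCR plus capillary electrophoresis; this readout is an internal background marker.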
# [7] = target: Transcriptional activator Myb (Homo sapiens) (UniProt P10242); test: ATG_Myb_CIS: Attagene CIS-FACTORIAL HepG2 Assay for human Myeloblastosis (Myb) Proto-Oncogene Transcription Factor (AID 2282986); settings: HepG2 Attagene CIS-FACTORIAL Myb reporter transcription; actives raise or lower the signal
# Outline: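 Reporter mRNA is quantified by RT-PCR and capillary electrophoresis 24 h after dosing HepG2 cells transfected with cis-regulated reporter units, which track endogenous transcription factor activity. Gain and loss of signal are fitted versus DMSO baseline.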
# [8] = target: Nuclear respiratory factor 1 (Homo sapiens) (UniProt Q16656); test: ATG_NRF1_CIS: Attagene CIS-FACTORIAL HepG2 Assay for human Nuclear Respiratory Factor 1 (NRF1) Orphan Gene (AID 2282987); settings: HepG2 NRF1 cis-element reporter, Attagene multiplex; actives raise or lower the signal
# Chain of Nuclear respiratory factor 1 (Homo sapiens) (Q16656 whole entry, looked up): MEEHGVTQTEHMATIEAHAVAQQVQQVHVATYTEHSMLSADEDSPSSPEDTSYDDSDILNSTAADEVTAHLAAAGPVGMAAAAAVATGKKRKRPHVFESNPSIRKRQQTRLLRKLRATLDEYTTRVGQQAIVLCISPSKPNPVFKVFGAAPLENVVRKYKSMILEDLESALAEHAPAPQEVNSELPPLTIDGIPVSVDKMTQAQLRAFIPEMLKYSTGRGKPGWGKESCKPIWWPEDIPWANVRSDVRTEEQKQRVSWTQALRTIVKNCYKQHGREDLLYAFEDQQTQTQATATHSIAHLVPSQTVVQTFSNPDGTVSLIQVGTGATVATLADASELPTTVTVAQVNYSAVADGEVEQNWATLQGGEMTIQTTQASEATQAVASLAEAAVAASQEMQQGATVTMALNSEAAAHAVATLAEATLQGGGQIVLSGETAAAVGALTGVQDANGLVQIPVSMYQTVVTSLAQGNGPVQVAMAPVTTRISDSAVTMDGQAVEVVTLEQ
# Outline: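 Endogenous NRF1-driven reporter transcription in transfected HepG2 cells after 24 h treatment. Readout: RT-PCR products, 6-FAM labelled and resolved by capillary electrophoresis; changes fitted both directions relative to DMSO.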
# [9] = ATG_NFI_CIS: Attagene CIS-FACTORIAL HepG2 Assay for human Nuclear Factor I (NFI) (AID 2282989); settings: HepG2 cis-regulatory reporter, NFI response element transcription; actives raise or lower the signal
# Outline: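 Multiplexed cis-reporter system in human HepG2 cells reports native TF activity as reporter mRNA induction 24 h post-dose. Fragments labelled with 6-FAM, HpaI-digested and resolved by capillary electrophoresis; activity fitted both directions versus DMSO.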
# [10] = target: Myc proto-oncogene protein (Homo sapiens) (UniProt P01106); test: ATG_Myc_CIS: Attagene CIS-FACTORIAL HepG2 Assay for human Myelocytomatosis (Myc) Proto-Oncogene Transcription Factor (AID 2282990); settings: HepG2, Attagene cis-reporter transcription factor activity; actives raise or lower the signal
# Chain of Myc proto-oncogene protein (Homo sapiens) (P01106 whole entry, looked up, the tested form may be a part): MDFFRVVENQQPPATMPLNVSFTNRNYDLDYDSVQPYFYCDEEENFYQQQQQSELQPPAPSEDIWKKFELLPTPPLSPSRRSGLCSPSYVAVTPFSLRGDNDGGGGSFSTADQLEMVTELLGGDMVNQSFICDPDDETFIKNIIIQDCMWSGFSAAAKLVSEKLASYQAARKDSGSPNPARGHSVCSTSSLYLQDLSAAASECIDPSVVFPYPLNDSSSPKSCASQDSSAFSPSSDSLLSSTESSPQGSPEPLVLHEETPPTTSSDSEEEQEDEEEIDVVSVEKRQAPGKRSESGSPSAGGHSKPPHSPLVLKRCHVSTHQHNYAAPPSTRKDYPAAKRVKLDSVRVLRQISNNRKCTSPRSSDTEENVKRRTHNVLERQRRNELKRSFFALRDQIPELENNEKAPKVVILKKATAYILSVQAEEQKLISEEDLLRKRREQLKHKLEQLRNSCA
# Outline: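 After 24 h chemical treatment of HepG2 cells carrying multiplexed cis-regulated reporter constructs, reporter transcripts quantified by RT-PCR and capillary electrophoresis of fluorescent fragments. Gain or loss fitted against DMSO baseline.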
# [11] = ATG_NF_kB_CIS: Attagene CIS-FACTORIAL HepG2 Assay for human Nuclear Factor Kappa B (NF-kB) (AID 2282991); settings: HepG2 Attagene cis-factorial NF-kB reporter mRNA; actives raise or lower the signal
# Outline: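 Readout is reporter transcript level, gain or loss versus DMSO, measured 24 h post-dose via RT-PCR, fluorescent labelling and capillary electrophoresis. Human HepG2 liver cells carried transiently transfected CIS reporter constructs reflecting endogenous factors.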
# [12] = ATG_NRF2_ARE_CIS: Attagene CIS-FACTORIAL HepG2 Assay for human Nuclear Factor Erythroid 2 Related Factor 2 (NFR2) response to Antioxidant Response Elements (ARE) (AID 2282992); settings: HepG2 Attagene ARE/NRF2 reporter, transcription factor activity; actives raise or lower the signal;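 as to AC50: reporter mRNA level measured by RT-PCR and capillary electrophoresis fluorescence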
# Outline: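 Fluorescence intensity of reporter-specific cDNA fragments, separated by capillary electrophoresis, reflects mRNA induction in transfected HepG2 cells at 24 h. Activity is fitted bidirectionally, DMSO serving as baseline.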
# [13] = ATG_Oct_MLP_CIS: Attagene CIS-FACTORIAL HepG2 Assay for human Octamer-Binding Transcription Factor (Oct) (AID 2282993); settings: HepG2 Attagene cis-factorial Oct reporter, mRNA; actives raise or lower the signal
# Outline: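 After 24 h compound exposure, transfected HepG2 cells were lysed for total RNA; reporter-specific cDNA was PCR-amplified, fluorescently labelled and sized by capillary electrophoresis. Bidirectional curve fitting used DMSO as baseline.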
# [14] = target: Cellular tumor antigen p53 (Homo sapiens) (UniProt P04637); test: ATG_p53_CIS: Attagene CIS-FACTORIAL HepG2 Assay for human p53 Transcription Factor (AID 2282994); settings: HepG2 p53 cis-element reporter, Attagene mRNA; actives raise or lower the signal
# Chain of Cellular tumor antigen p53 (Homo sapiens) (P04637 whole entry, looked up): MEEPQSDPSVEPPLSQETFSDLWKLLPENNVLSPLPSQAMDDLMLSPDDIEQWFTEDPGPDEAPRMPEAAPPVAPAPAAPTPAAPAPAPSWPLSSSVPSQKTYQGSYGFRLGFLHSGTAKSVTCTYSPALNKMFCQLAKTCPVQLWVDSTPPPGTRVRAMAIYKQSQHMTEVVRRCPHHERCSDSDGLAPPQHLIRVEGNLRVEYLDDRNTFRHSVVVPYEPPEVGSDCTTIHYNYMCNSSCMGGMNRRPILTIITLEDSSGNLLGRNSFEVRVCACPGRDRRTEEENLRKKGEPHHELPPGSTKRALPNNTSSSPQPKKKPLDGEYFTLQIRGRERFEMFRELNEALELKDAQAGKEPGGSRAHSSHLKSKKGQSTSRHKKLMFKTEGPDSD
# Outline: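 Transiently transfected HepG2 (multiple cis reporter transcription units); exposure 24 h; reporter RNA via RT-PCR, 6-FAM extension, 2 h HpaI digest at 37 C, CE detection; DMSO baseline.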
# [15] = BSK_3C_TissueFactor: BioMAP Diversity Plus: 3C Assay for Tissue Factor Biomarker Activity (AID 2282997); settings: BioMAP 3C HUVEC, tissue factor biomarker readout; actives raise or lower the signal
# Outline: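 In this endothelial system, HUVEC are treated for 24 h and Tissue Factor is assessed by ELISA, normalised to DMSO.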
# [16] = BSK_3C_uPAR: BioMAP Diversity Plus: 3C Assay for Urokinase-type plasminogen activator receptor (uPAR) Biomarker Activity (AID 2282998); settings: BioMAP 3C HUVEC, uPAR biomarker ELISA; actives raise or lower the signal
# Outline: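 Values derive from bidirectional curve fitting relative to DMSO, which served as baseline of activity. uPAR was measured by ELISA in human umbilical vein endothelial primary cultures 24 h after compound addition.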
# [17] = BSK_3C_VCAM1: BioMAP Diversity Plus: 3C Assay for Vascular cell adhesion molecule 1 (VCAM1) Biomarker Activity (AID 2282999); settings: BioMAP 3C HUVEC, VCAM1 ELISA, cytokine-stimulated; actives raise or lower the signal
# Outline: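 Activity fitted in both directions relative to DMSO, with ELISA measurement of the surface marker on primary HUVEC (3C) at 24 h post-treatment; parallel SRB staining (0.1% SRB, TCA-fixed, 560 nm) flagged overt cytotoxicity.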
# [18] = BSK_4H_Eotaxin3: BioMAP Diversity Plus: 4H Assay for Eotaxin 3 Biomarker Activity (AID 2283000); settings: primary human endothelial cells (HUVEC); actives raise or lower the signal;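 as to outcome: CCL26 protein level quantified by ELISA in parallel with SRB cytotoxicity check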
# Outline: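 ELISA quantitation of CCL26 (Eotaxin-3) protein from chemically dosed human vascular endothelial cells at 24 h; increases and decreases both scored relative to DMSO-treated baseline.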
# [19] = target: Oxysterols receptor LXR-alpha (Homo sapiens) (UniProt Q13133); test: ATG_LXRa_TRANS: Attagene TRANS-FACTORIAL HepG2 Assay for human Liver X Receptor alpha (LXRa) (AID 2282980; active = hit-call score of the fitted dose curve at least 0.9, where 1 is the maximum); settings: HepG2 Attagene TRANS reporter, LXRa transactivation
# Chain of Oxysterols receptor LXR-alpha (Homo sapiens) (Q13133 whole entry, looked up, the tested form may be a part): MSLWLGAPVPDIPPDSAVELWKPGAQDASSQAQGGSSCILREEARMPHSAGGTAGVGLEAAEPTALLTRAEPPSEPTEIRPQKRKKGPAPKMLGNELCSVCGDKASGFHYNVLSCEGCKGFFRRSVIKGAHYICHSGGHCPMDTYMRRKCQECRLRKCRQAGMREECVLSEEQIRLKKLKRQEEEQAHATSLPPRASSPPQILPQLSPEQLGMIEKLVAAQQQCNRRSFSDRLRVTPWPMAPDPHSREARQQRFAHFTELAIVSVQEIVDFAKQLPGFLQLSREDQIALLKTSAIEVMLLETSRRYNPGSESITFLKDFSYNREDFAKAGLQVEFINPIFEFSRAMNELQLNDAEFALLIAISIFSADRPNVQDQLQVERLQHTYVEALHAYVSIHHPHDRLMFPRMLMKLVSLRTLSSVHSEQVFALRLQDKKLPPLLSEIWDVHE
# Outline: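 In this multiplexed TRANS system, compounds act on HepG2 cells carrying GAL4-UAS reporter units and a receptor-GAL4 fusion for 24 h. Induced reporter RNA is amplified, fluorescently labelled and sized by capillary electrophoresis, with DMSO as baseline.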
# [20] = target: Nuclear receptor subfamily 4 group A member 2 (Homo sapiens) (UniProt P43354); test: ATG_NURR1_TRANS: Attagene TRANS-FACTORIAL HepG2 Assay for human Nuclear Receptor Related Protein 1 (NURR1) (AID 2282985; active = hit-call score of the fitted dose curve at least 0.9, where 1 is the maximum); settings: HepG2 Attagene TRANS reporter, mRNA readout
# Chain of Nuclear receptor subfamily 4 group A member 2 (Homo sapiens) (P43354 whole entry, looked up, the tested form may be a part): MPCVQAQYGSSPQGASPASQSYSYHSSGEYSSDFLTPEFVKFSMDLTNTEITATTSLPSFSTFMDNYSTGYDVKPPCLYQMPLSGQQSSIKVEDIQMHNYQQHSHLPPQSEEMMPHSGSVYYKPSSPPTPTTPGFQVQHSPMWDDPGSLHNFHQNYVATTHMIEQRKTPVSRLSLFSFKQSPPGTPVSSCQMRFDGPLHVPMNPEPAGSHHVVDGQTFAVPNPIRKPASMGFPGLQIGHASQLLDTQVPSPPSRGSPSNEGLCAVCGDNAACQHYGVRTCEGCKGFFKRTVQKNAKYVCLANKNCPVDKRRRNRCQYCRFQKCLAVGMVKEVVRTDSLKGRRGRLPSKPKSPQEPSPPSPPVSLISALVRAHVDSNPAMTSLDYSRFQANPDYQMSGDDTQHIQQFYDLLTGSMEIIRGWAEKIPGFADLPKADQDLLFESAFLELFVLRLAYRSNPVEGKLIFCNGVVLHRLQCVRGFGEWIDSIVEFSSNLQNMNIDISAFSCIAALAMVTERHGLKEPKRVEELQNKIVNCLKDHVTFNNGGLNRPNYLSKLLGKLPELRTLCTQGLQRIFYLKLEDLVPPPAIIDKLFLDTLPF
# Outline: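 Measures transcriptional activation by an exogenous NR-Gal4 chimera in transfected HepG2 liver cells. After 24 h, reporter RNA is reverse-transcribed, amplified and resolved by capillary electrophoresis; DMSO defines baseline.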
smiles,measurement,setting,value
O=C(O)C[C@H](O)C[C@H](O)/C=C/c1c(C2CC2)nc2ccccc2c1-c1ccc(F)cc1,outcome,[1],inactive
same,outcome,[2],inactive
same,outcome,[3],inactive
same,outcome,[4],inactive
same,outcome,[5],inactive
same,outcome,[6],inactive
same,outcome,[7],inactive
same,outcome,[8],inactive
same,outcome,[9],inactive
same,outcome,[10],inactive
same,AC50,[11],2.68 µM (active)
same,outcome,[12],inactive
same,outcome,[13],inactive
same,outcome,[14],inactive
same,outcome,[15],inactive
same,AC50,[16],0.289 µM (active)
same,outcome,[17],inactive
same,AC50,[18],0.198 µM (active)
CCC(=O)/C=C/C1C(C)=CCCC1(C)C (stereo not drawn),outcome,[1],inactive
same,outcome,[2],inactive
same,outcome,[19],inactive
same,outcome,[3],inactive
same,outcome,[4],inactive
same,outcome,[5],inactive
same,outcome,[6],inactive
same,outcome,[20],inactive
same,outcome,[7],inactive
same,outcome,[8],inactive
same,outcome,[9],inactive
same,outcome,[10],inactive
same,AC50,[12],40.4 µM (active)
same,outcome,[13],inactive
same,outcome,[14],inactive
CCCC(=O)c1cc(O)c(O)cc1O,outcome,[1],inactive
same,outcome,[2],inactive
same,outcome,[19],inactive
same,outcome,[3],inactive
same,outcome,[5],inactive
same,outcome,[20],inactive
same,outcome,[8],inactive
same,outcome,[9],inactive
same,outcome,[10],inactive
same,outcome,[11],inactive
same,outcome,[12],inactive
same,outcome,[13],inactive
same,outcome,[14],inactive
CC(=O)OCc1ccc2c(c1)OCO2,outcome,[1],inactive
same,outcome,[2],inactive
same,outcome,[19],inactive
same,outcome,[5],inactive
same,outcome,[6],inactive
same,outcome,[20],inactive
same,outcome,[7],inactive
same,outcome,[10],inactive
same,outcome,[12],inactive
same,outcome,[13],inactive
same,outcome,[14],inactive
CN(C)CCOCCN(C)C,outcome,[1],inactive
same,outcome,[2],inactive
same,outcome,[3],inactive
same,outcome,[6],inactive
same,outcome,[7],inactive
same,outcome,[8],inactive
same,outcome,[9],inactive
same,outcome,[10],inactive
same,outcome,[11],inactive
same,outcome,[12],inactive
same,outcome,[13],inactive
same,outcome,[14],inactive
CC1=CCC2C(C1)C2(C)C (stereo not drawn),outcome,[1],inactive
same,outcome,[2],inactive
same,outcome,[19],inactive
same,outcome,[3],inactive
same,outcome,[4],inactive
same,outcome,[5],inactive
same,outcome,[6],inactive
same,outcome,[7],inactive
same,outcome,[8],inactive
same,outcome,[9],inactive
same,outcome,[10],inactive
same,AC50,[12],48.8 µM (active)
same,outcome,[13],inactive
same,outcome,[14],inactive
c1ccc2c(c1)c1cccc3ccc4cccc2c4c31,outcome,[1],inactive
same,outcome,[2],inactive
same,outcome,[19],inactive
same,outcome,[4],inactive
same,outcome,[6],inactive
same,outcome,[7],inactive
same,outcome,[9],inactive
same,outcome,[10],inactive
same,outcome,[12],inactive
same,outcome,[13],inactive
same,outcome,[14],inactive
same,outcome,[15],inactive
same,outcome,[16],inactive
same,outcome,[17],inactive
same,outcome,[18],inactive
C=CC(=O)OCCn1c(=O)n(CCOC(=O)C=C)c(=O)n(CCOC(=O)C=C)c1=O,outcome,[1],inactive
same,outcome,[2],inactive
same,outcome,[3],inactive
same,outcome,[4],inactive
same,outcome,[5],inactive
same,outcome,[6],inactive
same,outcome,[7],inactive
same,outcome,[9],inactive
same,outcome,[10],inactive
same,AC50,[12],0.811 µM (active)
same,AC50,[13],8.38 µM (active)
same,AC50,[14],24.3 µM (active)
CC1CCC(C(C)(C)O)CC1 (stereo not drawn),outcome,[1],inactive
same,outcome,[2],inactive
same,outcome,[19],inactive
same,outcome,[3],inactive
same,outcome,[4],inactive
same,outcome,[6],inactive
same,outcome,[20],inactive
same,outcome,[7],inactive
same,outcome,[8],inactive
same,outcome,[9],inactive
same,outcome,[10],inactive
same,outcome,[12],inactive
same,outcome,[13],inactive
